# Mito fusion act = mitochondrial division inhibition or fusion activation; S. cerevisiae fusion-defective mutant growth rescue, CellTiterGlo 48 h; Potency, µM (top dose mostly 46.1 µM), for inactives: at the highest dose growth rescue (activation), most hits filed as activators; 320,000 compounds, 0.23% hits; note: % of control where 0% means no effect; nearly all actives have a fitted effect of over 45% in size
#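 Luminescent cell viability in 1536-well qHTS format served as the measure of rescued growth in ts fusion-mutant S. cerevisiae cultured on non-fermentable YPEG for 48 hours at 37C.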
# Abeta rescue = restores growth of yeast expressing A-beta42 peptide. AID 1347071. yeast expressing A-beta42, growth rescue, OD600, 48 h; response scale: 0% DMSO, 100% iron-clioquinol control. Potency, µM (series often up to 46.1 µM), usual class: activators. 410,000 compounds, 0.063% hits; note: nearly all actives have a fitted effect of over 55% in size
#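 Yeast A-beta toxicity model in growth medium with pinned compounds, 48 h at 30 C; growth read as absorbance at 600 nm. Normalized to FeCl3/clioquinol equimolar mix (positive) and DMSO (negative).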
# TDP43 rescue = TDP-43 toxicity inhibition in yeast; TDP-43 expressing yeast growth rescue, BacTiter-Glo, 24 h; Potency, µM (top dose mostly 46.1 µM), for inactives: at the highest dose growth rescue (activation), most hits filed as activators; 410,000 compounds, 1.8% hits; note: % of control where 0% means no effect; nearly all actives have a fitted effect of over 50% in size
#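 Growth rescue of TDP-43-toxic yeast measured as ATP luminescence (BacTiter-Glo). Cells grown to mid-log in raffinose, induced in galactose at OD600=0.02, exposed to compound 24 hr at 30 deg C.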
# FUS suppressor = suppressors of FUS proteinopathy in yeast; S. cerevisiae FUS-expressing, growth rescue, OD600, 24 h; Potency, µM (doses to about 76.6 µM), hits mostly activators; 390,000 compounds, 0.24% hits;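 note: plate controls were DMSO vehicle for no effect and reference control for full effect; nearly all actives have a fitted effect of over 55% in size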
#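 Toxicity suppression screen in FUS-yeast. Cells induced with 2% galactose, starting OD 0.005, treated 24hr at 30C with compounds at multiple final concentrations; growth by OD600.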
# ERG-DNA inh = blocks human ERG Ets domain binding to DNA; P11308; fluorescence polarization, His-ERG Ets domain / labelled DNA; Potency, µM (highest dose often 76.9 µM), inactives show at the highest dose FP activity, negative = inhibition, most hits filed as inhibitors; 370,000 compounds, 0.028% hits; AID 624246; active = well fitted inhibition curve with a large enough effect in the polarisation, with a control signal flat; inconclusive = small, poorly fitted or top-dose-only effect, or effect the other way, or a change in a side signal; inactive = no such curve, though single readings can be large or run the other way; the % refers to the polarisation;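 note: polarization taken with two DNA probes labelled with fluorescein and Texas red; % of control where 0% means no effect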
# Target sequence (P11308 whole entry, looked up, the tested form may be a part): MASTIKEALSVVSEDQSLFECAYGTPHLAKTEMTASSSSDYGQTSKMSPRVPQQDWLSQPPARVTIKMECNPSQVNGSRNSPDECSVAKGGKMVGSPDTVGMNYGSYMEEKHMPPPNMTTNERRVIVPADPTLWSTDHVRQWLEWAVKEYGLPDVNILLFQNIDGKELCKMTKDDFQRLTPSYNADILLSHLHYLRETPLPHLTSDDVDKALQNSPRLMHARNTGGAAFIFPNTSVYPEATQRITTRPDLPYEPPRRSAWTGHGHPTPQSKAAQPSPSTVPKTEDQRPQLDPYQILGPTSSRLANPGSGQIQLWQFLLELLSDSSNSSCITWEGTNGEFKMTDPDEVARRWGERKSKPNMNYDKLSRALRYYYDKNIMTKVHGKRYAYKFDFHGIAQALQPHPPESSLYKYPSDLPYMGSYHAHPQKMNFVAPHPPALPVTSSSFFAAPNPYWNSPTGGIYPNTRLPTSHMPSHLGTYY
#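 His-tagged ERG Ets domain (1 uM in the protein solution; 300mM KCl, 50mM Tris-HCl, 1mM EDTA, 1mM DTT, pH 7.5) received compound, then a probe mix of 5 nM fluorescein-DNA and 100nM Texas-615-DNA. Fluorescence polarization was read for both dyes.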
# aSyn yeast inh = inhibitors of alpha-synuclein toxicity in yeast | Yeast expressing alpha-synuclein, growth rescue, BacTiter-Glo, 24 h | Potency, µM (doses to about 46.1 µM), for inactives: top-dose growth rescue (activation), hits mostly activators | 370,000 compounds, 0.14% hits | AID 652106; note: % of control where 0% means no effect; nearly all actives have a fitted effect of over 65% in size
#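 Rescue of yeast growth: cells expressing toxic alpha-synuclein, induced in galactose at OD600 0.02, incubated with compound 24 h at 30 C. ATP luminescence quantified growth; inhibitors of toxicity appear as activators.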
# Numbers without * were called inactive; i = inactive; ? = inconclusive; nt = no result shown; ! = repeats disagree; [ ] = remark or other dose. Rows were chosen to be rich in hits. Some 2.2% of all compounds tested hit in one or more screens of this group. Unless noted, calls come from the whole dose curve; as a rule, active = well fitted curve in the direction sought with a large enough effect; inconclusive = small, poorly fitted or top-dose-only effect, or another doubt; inactive = no such curve, though single readings can be large; an effect the other way counts as inactive or inconclusive. Potency is the fitted concentration of half-maximal effect.
SMILES,Mito fusion act,Abeta rescue,TDP43 rescue,FUS suppressor,ERG-DNA inh,aSyn yeast inh
O=C(CCCC(=O)OCC(Cl)=C(Cl)Cl)Nc1cccc2ccccc12,8%,i,20%,i,-1%,-5%
COc1ccc(CNc2ccc(C)cc2)cc1Br,-1%,i,18µM*,i,7%,1%
O=C(Nc1ccc2c(c1)OCCO2)C(c1cc2ccccc2o1)N1CCC(Cc2ccccc2)CC1 (centres undefined),nt,i,12%,16µM*,nt,-14%
CCOc1ccc(C2c3[nH]c4ccccc4c3CCN2C(=O)Cc2cccc(OCC)c2OCC)cc1 (centres undefined),nt,i,1%,?,3%,nt
Cc1c(C(=O)NCc2cccc(Cl)c2)sc2nc3n(c(=O)c12)CCCC3,nt,i,22µM*,i,?,nt
Cc1ccc(C(=O)COC(=O)c2ccc(O)cc2)cc1,-1%,i,0%,i,-2%,-4%
COc1ccccc1N1CCN(C(=O)c2sc3nc(-c4ccc(F)cc4)cn3c2C)CC1,?,i,11µM*,?,5%,17%
Cc1cccc(C)c1NC(=S)N(Cc1ccccc1)Cc1cccs1,6%,i,35µM*,i,-2%,23%
Cn1c(=O)cc(OCCCC(=O)Nc2cc(C(F)(F)F)ccn2)c2ccccc21,nt,nt,nt,i,nt,nt
O=C(NC1CCSc2ccccc21)c1ccc([N+](=O)[O-])cc1 (centres undefined),1%,?,?,i,-13%,0%
Cc1ccc(N(CC(=O)N2CCN(c3ccc(F)cc3)CC2)S(=O)(=O)c2c(C)noc2C)cc1,10%,?,16µM*!,i,13%,1%
CN(C)CC(C(=O)c1ccccc1)c1ccccc1 (centres undefined),-11%,i,9%,nt,0%,-1%
Cc1[nH]c2ccccc2c1C(c1ccccc1)c1ccc(Cl)s1 (centres undefined),nt,?,35µM*,i,4%,nt
O=C(Nc1ccc(NC(=O)c2cccs2)cc1)c1ccc(Br)o1,3%,i,6%,i,1%,2%
O=C1CC(c2cccc(Br)c2)c2cc3c(cc2N1)CCC3 (centres undefined),-12%,i,-6%,i,2%,?
COc1ccc(C(=O)c2cn(Cc3cccc(C)c3)c3cc4c(cc3c2=O)OCCO4)cc1OC,nt,i,18%,?,7%,nt
COc1cccc(OC)c1C(=O)OCC(=O)Nc1ccc(OC(F)(F)F)cc1,12%,i,14µM*,i,1%,-4%
CCN(CC)S(=O)(=O)c1ccc(C(=O)NCc2ccc3c(c2)cc(C)n3C)cc1,2%,i,0%,?,32µM*,-1%
CC(=O)Nc1cccc(C(=O)OCC(=O)c2ccc(S(=O)(=O)N3CCCCC3)cc2)c1,-5%,i,16%,i,-2%,-8%
COc1ccc(NC(=O)Cn2c(=O)n(CCc3ccccc3)c(=O)c3ccccc32)cc1,nt,i,0%,i,-2%,nt
C[C@H]1[C@@H](OC(=O)NCc2ccc(Cl)cc2)CC[C@@]23CCCN2C(=O)CCC[C@@H]13,nt,nt,nt,i,nt,nt
Cc1c(-c2ccc(F)cc2)nc(N)c(C#N)c1-c1cccs1,0%,i,?,i,11%,1%
O=C(NC1CCCCN(Cc2cccc(Cl)c2)C1=O)C1CCCCC1 (centres undefined),nt,nt,nt,i,nt,nt
O=C(Nc1ccc(F)c(Cl)c1)c1cc(C2CCCN(C(=O)CCc3ccccc3)C2)on1 (centres undefined),nt,i,28µM*,i,nt,1%
CN=c1scc(C)n1/N=C/c1cc(Br)c(O)c(OC)c1,-12%,i,11µM*,i,0%,-2%
SMILES,Mito fusion act,Abeta rescue,TDP43 rescue,FUS suppressor,ERG-DNA inh,aSyn yeast inh
CCC(CO)Oc1cc(NC(=O)Cc2ccccc2F)c2ncn(C(C)C)c2c1 (centres undefined),nt,i,29%,i,5%,0%
COc1c(F)cccc1C1=CC(=O)C[C@H](c2ccc(F)cc2)C1,nt,i,18µM*,i,nt,5%
CN=C(Nc1cc(Cl)ccc1Cl)SC1CC(=O)N(c2ccc(C(=O)OC)cc2)C1=O (centres undefined),-12%,?,25µM*,?,-4%,?
Cc1cc(C)c2nc(NNC(=O)c3ccc(S(=O)(=O)N4CC(C)CC(C)C4)cc3)sc2c1 (centres undefined),-5%,i,5µM*,i,-13%,1%
COc1ccc(N2CCC(CNC(=S)Nc3cc(C)cc(C)c3)C2)cc1 (centres undefined),14%,?,?,?,2%,5%
Cc1ccc(S(=O)(=O)NCCC(=O)Nc2ccc(C)cc2C(=O)c2ccccc2)cc1,25%,i,22µM*,i,8%,19%
Cc1c(C(=O)NCCSCc2ccc(F)cc2)cnn1-c1ccc(Cl)cc1,-7%,i,13µM*,i,0%,11%
COc1ccccc1C/C(N)=N/OC(=O)c1cccc([N+](=O)[O-])c1C,-13%,i,20µM*,i,-1%,-56%
O=C(O)Cc1sc(=O)[nH]c1O,nt,i,-26%,i,5%,-9%
CCCn1c(SCC(O)c2cccc(OC)c2)nc2ccccc21 (centres undefined),nt,i,?,i,1%,nt
CCc1ccc(NC(=O)Cn2c(=O)n(Cc3ccco3)c(=O)c3cccnc32)cc1,nt,i,-6%,i,3%,nt
O=C(Nc1nnc(Cc2ccccc2)s1)C1CCN(C(=O)c2cccs2)CC1,nt,nt,nt,nt,nt,3%
Cc1ccc(S(=O)(=O)N2CCOC23CCN(C(=O)c2ccccc2Br)CC3)cc1,-13%,nt,16µM*,i,1%,5%
COc1ccc(OC)c(NC(=O)c2cc(-c3ccc(F)cc3OC(C)C)n[nH]2)c1,nt,i,22µM*,?,nt,-8%
CC(C)(C)c1ccc(-c2nc(SCC(=O)Nc3ccccc3F)n3[nH]c(=O)cc3n2)cc1,nt,i,0%,i,7%,nt
Cc1oc(-c2ccc(C(=O)NCCc3ccc(Cl)cc3)cc2)nc1CSc1ccccc1,nt,i,-7%,i,0%,nt
COc1cccc(-n2c(-c3ccco3)nc3c(cnn3-c3ccccc3C)c2=O)c1,nt,i,-15%,i,1%,nt
COc1cc(C)c(S(=O)(=O)N2CCCC2)cc1C,-10%,?,6%,i,2%,14µM*
Oc1ccccc1N1CCN(c2ncnc3scc(-c4ccc(F)cc4)c23)CC1,?,i,22µM*,?,-6%,16%

# Source: PubChem (National Center for Advancing Translational Sciences (NCATS))
